Among the data in PubChem BioAssay (NCI) are growth values, retold here.

Some test systems named below: NCI-H23 lung; NCI-H226 lung; NCI-H322M lung; HOP-62 NSCLC; HOP-92 NSCLC; NCI-H522 lung; A549/ATCC NSCLC; 786-0 renal; COLO 205 colon; DU-145 prostate; K-562 leukemia; MALME-3M melanoma; MDA-MB-231 breast; RXF 393 renal; SF-268 CNS; SF-295 CNS; SF-539 CNS; UACC-257 melanoma; M14 melanoma.
Common to all, as to assay: NCI-60 one-dose screen, 48 h (100 = growth as untreated, 0 = no growth, -100 = all killed)
Holding throughout (conditions): 10 µM unless noted

SMILES strings stand for the structures. Compounds without any hit were thinned out: in the full panel of roughly 83,000, 20% have a hit.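 Interpretation: 100, growth as untreated; towards 0, rising growth inhibition; 0, no net growth; 0 to -100, cell death. Compounds scoring below 10 were considered active.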 A number with no mark means an inactive call. The source made the active and inactive calls.

With `O=[N+]([O-])c1ccc(Sc2ncccn2)c([N+](=O)[O-])c1`, the growth in the experiment on NCI-H23 lung is 53.5%; in the experiment on NCI-H226 lung, 96.3%; in the experiment on NCI-H322M lung, 97.7%; in the experiment on HOP-62 NSCLC it was 94.6%; in the experiment with HOP-92 NSCLC, 18%; in the experiment on NCI-H522 lung, -50.1% (active). For the same compound, the growth in the experiment on A549/ATCC NSCLC was 67.9%; with 786-0 renal, 61.3%; with COLO 205 colon, 21%; in the experiment on DU-145 prostate, 11.1%; with K-562 leukemia it was 12.7%; in the experiment with MALME-3M melanoma, 75.8%. Moreover, the growth in the experiment on MDA-MB-231 breast is 68.6%; in the experiment on RXF 393 renal, -38.6% (active); in the experiment with SF-268 CNS, 52.8%; with SF-295 CNS, 111%; with SF-539 CNS, 96.7%; with UACC-257 melanoma it was 29.4%. Further, in the experiment on M14 melanoma, the growth was 62.5%.

Consider `O=c1ccn(-c2ncnc3nc[nH]c23)cc1`, for which the growth with NCI-H23 lung is 92.1%; with NCI-H226 lung it was 88.8%; in the experiment on NCI-H322M lung it was 97.5%; in the experiment on HOP-62 NSCLC, 89.8%; in the experiment with HOP-92 NSCLC, 72.9%; in the experiment with NCI-H522 lung, 80.4%. The growth in the experiment with A549/ATCC NSCLC is 35.8%; with 786-0 renal it was 97.1%; with COLO 205 colon, 101%; in the experiment with DU-145 prostate, 101%; in the experiment with K-562 leukemia, 89.9%; with MALME-3M melanoma, 68.8%. The growth in the experiment on MDA-MB-231 breast is 101%; in the experiment on RXF 393 renal, 79.6%; in the experiment with SF-268 CNS, 95.2%; in the experiment with SF-295 CNS it was 115%; with SF-539 CNS, 96.4%; in the experiment on UACC-257 melanoma, 3.23% (active).

`C=C1CCC2C(C)(CO)C(O)CCC2(C)C1C/C=C1/C(=O)OCC1Oc1ccccc1C` (stereo not drawn): the growth in the experiment on NCI-H23 lung was 94%; in the experiment with NCI-H226 lung it was 80%; with NCI-H322M lung it was 98.6%; with HOP-62 NSCLC it was 101%; in the experiment on HOP-92 NSCLC it was 118%; in the experiment on A549/ATCC NSCLC, 89.1%. Besides, the growth was 98% in the experiment with 786-0 renal; 105% in the experiment on COLO 205 colon; 82.8% in the experiment with DU-145 prostate; 30.6% in the experiment on K-562 leukemia; 109% with MALME-3M melanoma; 109% in the experiment on MDA-MB-231 breast. Besides, the growth in the experiment with RXF 393 renal is 109%; in the experiment on SF-268 CNS, 102%; in the experiment on SF-295 CNS it was 97.6%; in the experiment on SF-539 CNS, 81.1%; with UACC-257 melanoma, 83.5%; in the experiment on M14 melanoma, 67.1%.

With `COc1cc(/C=N\NC(=O)CN2CCN(c3cc4c(cc3F)c(=O)c(C(=O)N/N=C/c3cc(OC)c(OC)c(OC)c3)cn4C3CC3)CC2)cc(OC)c1OC`, the growth is -36.4% (active) in the experiment with NCI-H23 lung; -64.7% (active) in the experiment on NCI-H226 lung; 11.5% in the experiment on NCI-H322M lung; -11.8% (active) in the experiment with HOP-62 NSCLC; -39% (active) in the experiment with HOP-92 NSCLC; 8.22% (active) in the experiment with NCI-H522 lung. For the same compound, the growth in the experiment on A549/ATCC NSCLC is 73.4%; in the experiment with 786-0 renal, 54.9%; in the experiment on COLO 205 colon it was 7.48% (active); in the experiment on DU-145 prostate, 8.55% (active); in the experiment on K-562 leukemia, 5.07% (active); in the experiment on MALME-3M melanoma, -15.8% (active). Also, the growth was -16.1% (active) with MDA-MB-231 breast; -3.67% (active) in the experiment with RXF 393 renal; -6.34% (active) in the experiment on SF-268 CNS; 17.4% in the experiment on SF-295 CNS; -68.2% (active) in the experiment on SF-539 CNS; 22.2% with UACC-257 melanoma. In addition, in the experiment on M14 melanoma, the growth is 18.2%.

Consider `COc1ccc(-c2ccc(C)n2-c2ccc(-c3nc4ccccc4s3)cc2)cc1`, for which the growth in the experiment on NCI-H23 lung is 81.4%; in the experiment on NCI-H226 lung, 85.2%; in the experiment on NCI-H322M lung, 98.2%; in the experiment on HOP-62 NSCLC it was 87.6%; in the experiment with HOP-92 NSCLC it was 86.2%; in the experiment on NCI-H522 lung it was 89.4%. In addition, the growth is 85.6% in the experiment on A549/ATCC NSCLC; 100% in the experiment with 786-0 renal; 94% in the experiment on COLO 205 colon; 104% in the experiment on DU-145 prostate; 91.6% with K-562 leukemia; 108% in the experiment with MALME-3M melanoma. In addition, the growth was 68.4% in the experiment on MDA-MB-231 breast; 94.7% in the experiment on RXF 393 renal; 96% in the experiment on SF-268 CNS; 86.5% with SF-295 CNS; 99.3% with SF-539 CNS; 109% in the experiment with UACC-257 melanoma. Also, the growth in the experiment on M14 melanoma was 103%.

With `COc1ccc2c(c1)C(c1cc(OC)c3c(c1)OCO3)C1=C(COC1=O)N2` (stereo not drawn), the growth with NCI-H23 lung was 38.2%; in the experiment with NCI-H226 lung it was 27.5%; in the experiment with NCI-H322M lung, 51.4%; in the experiment with HOP-62 NSCLC, 36.5%; in the experiment on HOP-92 NSCLC it was 26.9%; in the experiment on NCI-H522 lung, -38.5% (active). For the same compound, the growth with A549/ATCC NSCLC was 14.7%; in the experiment with 786-0 renal it was 29.5%; with COLO 205 colon, -22.6% (active); in the experiment on DU-145 prostate, 3.41% (active); in the experiment with K-562 leukemia, 12%; in the experiment on MALME-3M melanoma, 54.2%. In addition, the growth in the experiment with MDA-MB-231 breast is 24.4%; with RXF 393 renal, -8.85% (active); in the experiment on SF-268 CNS, 32.2%; with SF-295 CNS, 1.56% (active); in the experiment with SF-539 CNS, 5.62% (active); in the experiment on UACC-257 melanoma, 66.1%. Moreover, the growth in the experiment on M14 melanoma is 5.65% (active).

With `COc1ccc(-c2cc3c(OC)c(OC)c(OC)cc3oc2=O)cc1`, the growth was 59.1% with NCI-H23 lung; 83.1% in the experiment with NCI-H226 lung; 77% with NCI-H322M lung; 50.4% in the experiment on HOP-62 NSCLC; 30.6% in the experiment with HOP-92 NSCLC; -11.7% (active) with NCI-H522 lung. Besides, the growth is 47.7% in the experiment on A549/ATCC NSCLC; 57.2% with 786-0 renal; 31.5% in the experiment on COLO 205 colon; 73.3% in the experiment on DU-145 prostate; 26.1% in the experiment on K-562 leukemia; 46.9% in the experiment on MALME-3M melanoma. Moreover, the growth in the experiment on MDA-MB-231 breast is 57.8%; with RXF 393 renal it was 81.4%; with SF-268 CNS, 66.8%; in the experiment on SF-295 CNS, 54.3%; with SF-539 CNS, 59.9%; with UACC-257 melanoma, 82.4%. Also, the growth in the experiment on M14 melanoma is 28.9%.

On to `COc1cc2c(cc1OCCCCCn1c3ccccc3c3ccccc31)N=C[C@@H]1CCCN1C2=O`, for which the growth in the experiment with NCI-H23 lung was -25.5% (active); in the experiment on NCI-H226 lung it was -91.8% (active); in the experiment with NCI-H322M lung it was 16.2%; with HOP-62 NSCLC, -38.5% (active); in the experiment with HOP-92 NSCLC, -65.5% (active); in the experiment on A549/ATCC NSCLC it was -66.9% (active). Moreover, the growth is -92.9% (active) in the experiment with 786-0 renal; -85.9% (active) with COLO 205 colon; -53.3% (active) in the experiment on DU-145 prostate; -21.1% (active) in the experiment on K-562 leukemia; -64.7% (active) with MALME-3M melanoma; -87.1% (active) in the experiment on MDA-MB-231 breast. Besides, the growth in the experiment on RXF 393 renal is -80.7% (active); with SF-268 CNS, -59.9% (active); in the experiment on SF-295 CNS, 11.7%; in the experiment with SF-539 CNS it was -85.8% (active); in the experiment on UACC-257 melanoma it was -55.4% (active).
